# Hits are enriched below; roughly 4.3% of the tested compounds scored in any of these assays.
# Giardia kill – Giardia lamblia killing | Giardia lamblia trophozoite viability | activity change, % at 7.66 µM, hits read low | 340,000 tested, 0.15% active | AID 540267; in the data active means activity change below about -80%; inconclusive means between about -30% and that limit;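 further: parasites exposed to compound for two days anaerobically before the ATP read; on the % scale 0 is the no-effect control and ±100 the full control effect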
#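 Killing of trophozoites was scored by loss of ATP luminescence after a 48 hrs anaerobic exposure to compounds at 37 deg C, using 100 cells per well.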
# uPA surface inh – inhibitors of cell surface uPA generation; cell surface uPA generation assay, qHTS; Potency, µM (series often up to 38.3 µM), for the others: top-dose activity change, negative = inhibition, usual class: inhibitors; 330,000 tested, 0.31% active; AID 540303; active means well fitted inhibition curve with a large enough effect; inconclusive means small, poorly fitted or top-dose-only effect; inactive means no such curve, though single readings can be large or run the other way; tested in mouse RAW 264.7 cells; further: potency means the concentration at half of the fitted maximal effect; on the % scale 0 is the no-effect control and ±100 the full control effect; nearly all actives have a fitted effect of over 55% in size
# SW480 rereplic – induces DNA re-replication in SW480 colon adenocarcinoma cells; Potency, µM (top dose mostly 46.1 µM), without a hit: at the top dose re-replication activation, actives largely listed as activators; SW480 DNA re-replication, Hoechst DNA content imaging, 48 h; AID 624297; 340,000 tested, 1.8% active; further: potency means the concentration at half of the fitted maximal effect; % of control where 0% means no effect; nearly all actives have a fitted effect of over 55% in size
#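 Hoechst fluorescence of nuclei (405 nm excitation, 500-530 nm emission) measured by plate-scanning imager after 48 hr compound exposure at 37 C; re-replication scored as increased number of nuclei with elevated intensity.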
# MCF10A rerep – induces DNA re-replication in MCF 10a normal breast cells. MCF 10A DNA re-replication, Hoechst nuclear intensity, 48 h. Potency, µM (doses to about 46.1 µM), inactives show top-dose activity, positive = re-replication, hits mostly activators. 350,000 tested, 2.9% active. AID 624296; further: potency means the concentration at half of the fitted maximal effect; % of control where 0% means no effect; nearly all actives have a fitted effect of over 50% in size
# Numbers without * were called inactive; u = inconclusive; x = no result shown. Unless noted, the call rests on the fitted dose curve; in most records, active means well fitted activation curve with a large enough effect; inconclusive means small, poorly fitted or top-dose-only effect; inactive means no such curve, though single readings can be large or run the other way.
SMILES,Giardia kill,uPA surface inh,SW480 rereplic,MCF10A rerep
N#CC1=C2SCC(O)(c3ccccc3)N2C(=O)CC1c1ccccc1F (stereo unspecified),8.4,-13.0%,u,23.1µM*
O=C(NCc1ccccc1Cl)C(=O)NCC1OCCN1S(=O)(=O)c1cccs1 (stereo unspecified),-2.0,-1.0%,2.9%,5.6%
CN(Cc1ccccc1)c1nc(-c2ccc(F)cc2)cc(C(F)(F)F)n1,-11.1,x,x,x
O=C1NCc2c1c1c3ccccc3[nH]c1c1[nH]c3ccccc3c21,25.2,x,x,x
CCC(=NCCc1c(C)[nH]c2ccc(C)cc12)C1=C(O)CC(c2ccccc2)CC1=O (stereo unspecified),12.5,-5.6%,2.59µM*,u
Cc1ccc(C(=O)NNC(=O)c2ccc(NC(=O)C(C)(C)C)cc2)cc1,24.6,-3.8%,-21.8%,1.3%
CCN(CC)C1CCN(Cc2cn[nH]c2-c2ccc(OC)c(F)c2)C1 (stereo unspecified),-7.4,1.6%,4.11µM*,2.1%
COc1ccc(C(=O)C(CCC(CNC(C)(C)C)C(=O)c2ccc(OC)cc2)CNC(C)(C)C)cc1 (stereo unspecified),14.3,-9.1%,2.91µM*,5.8µM*
Cc1ccnc2nc(C(=O)OCC(=O)N3CC(C)CC(C)C3)nn12 (stereo unspecified),5.6,1.9%,5.8%,25.2%
N=C1/C(=C/c2cccn2Cc2ccc(F)cc2)C(=O)N=C2SC=CN12,-2.2,-11.2%,6.1%,4.61µM*
O=Cc1cc(-c2ccccc2)[nH]c1-c1ccccc1,-2.3,-1.7%,-4.5%,6.51µM*
O=C(/C=C/c1ccncc1)c1ccc(NC(=O)c2ccccc2F)cc1,-6.9,-5.3%,4.11µM*,3.66µM*
O=C1C(Cl)=C(Nc2ccc(O)cc2)C(=O)c2ccccc21,-20.7,-1.9%,-11.9%,2.91µM*
Cc1ccn2c(NC3CCCCC3)c(-c3cccc(SC4CCCCC4)c3)nc2c1,3.6,3.6%,u,u
COc1ccc(S(=O)(=O)NCc2ccncc2)cc1NC(=O)c1ccc(Cl)cc1,32.0,-2.9%,-344.0%,1.3%
CCOc1ccccc1C(=O)NCC(=O)OCC(=O)N1CCCC1,1.5,15.5%,-6.6%,1.3%
NS(=O)(=O)c1ccc(N2N=C(c3ccccc3)CC2c2cccc(Br)c2)cc1 (stereo unspecified),u,u,23.1µM*,5.17µM*
Cc1cccc(OCCC(=O)OC(C)C(=O)Nc2ccc(Cl)cn2)c1 (stereo unspecified),7.9,-2.0%,-12.8%,-2.0%
COCCCn1c(=N)c(C(=O)NC2CCCCC2)cc2c(=O)n3ccccc3nc21,-12.6,1.1%,5.17µM*,3.26µM*
CCOC(=O)c1cc(-c2ccccc2)n(CCC(=O)N2CCN(c3ccc(OC)cc3)CC2)c1C,5.3,-7.1%,4.1%,25.9µM*
CCn1nc(NC(=O)Cc2ccc(OC)cc2)c2cc3cc(C)ccc3nc21,3.8,7.9%,7.31µM*,1.84µM*
CC(Sc1nnc(CN2CCCC2)n1Cc1ccccc1)C(=O)Nc1ccc(F)cc1Cl (stereo unspecified),7.0,2.7%,3.66µM*,u
Nc1c(C(=O)NC2CCCC2)c2nc3ccccc3nc2n1/N=C/c1cccnc1,7.9,-1.2%,u,4.11µM*
O=C(CSc1nc2nc(-c3cccs3)cc(C(F)(F)F)c2c(=O)[nH]1)Nc1ccc(F)c(F)c1,12.5,9.1%,-31.3%,18.4µM*
CCOC(=O)C(=CNc1ccc(C(F)(F)F)cc1Cl)C(=O)OCC,-18.2,-0.9%,-18.6%,1.4%
SMILES,Giardia kill,uPA surface inh,SW480 rereplic,MCF10A rerep
O=C1c2ccccc2C(=O)c2[nH]c(=O)[nH]c21,u,-15.3%,1.3µM*,u
CCOc1ccc(/C=C/c2c([N+](=O)[O-])c(=O)n(C)c(=O)n2C)cc1,24.7,-18.6%,u,u
O=C(c1ccc(F)cc1)c1cc2ccc(O)cc2oc1=O,-2.0,-0.7%,u,10.3%
COC(=O)C1CCN(C(=O)c2ccc(SC)cc2OC)CC1,11.5,-1.5%,-4.9%,-2.5%
O=C(Nc1ccccn1)c1cc2cc([N+](=O)[O-])ccc2s1,-26.5,-8.8%,18.1%,-2.4%
COc1ccc(C2=Nn3c(nnc3-c3ccccc3OC)SC2)cc1OC1CCOC1 (stereo unspecified),-8.5,u,1.03µM*,1.3µM*
COc1cccc(C(=O)/C=C/Nc2cc(C)ccc2O)c1,-12.9,-16.8%,18.4µM*,100.2%
C=CCOc1ccc2cccc(/C=N/NC(=O)c3cc4cc([N+](=O)[O-])ccc4s3)c2c1,12.8,x,20.6µM*,u
CCOc1ccc(Br)cc1C1=CC(=O)C[C@H](c2ccc(OC)cc2)C1,4.5,2.82µM*,7.31µM*,2.91µM*
Cc1cc(NC2CCCCC2)nc(NCc2ccccc2)n1,-6.6,u,14.6µM*,u
CC(=O)c1ccc(Nc2ccc(-c3ccccc3C)nn2)cc1,3.8,u,24.4%,25.9µM*
COC(=O)c1cc(=O)n2c(sc3ccccc32)c1C#N,-7.0,0.0%,23.1µM*,20.6µM*
CCCCCCCCCCCCCCCC[n+]1cccc2ccccc21,5.8,-9.1%,u,18.4µM*
CC(C)(C)CN1CCN(Cc2c[nH]c3ccccc23)CC1CCO (stereo unspecified),-10.6,u,-0.3%,6.51µM*
CCn1c(O)c(/C=C2\C=NN=C2c2ccccc2)sc1=S,-8.4,29.5%,-9.2%,5.3%
Cc1ccccc1S(=O)(=O)N1C[C@H]2CON(C)[C@H]2C[C@H]1c1cccc(N2CCOCC2)c1,16.0,1.6%,-3.6%,-8.4%
CCc1ccc(CCC(=O)Nc2ncc(Cc3ccccc3Cl)s2)o1,-1.4,-13.6%,4.61µM*,1.64µM*
Cc1ccc(C(=O)CCS(=O)(=O)c2ccc(F)cc2)cc1,10.1,11.2µM*,u,u
COCCNC(=O)COC(=O)/C=C/c1c(C)nn(Cc2ccc(Cl)cc2Cl)c1Cl,-7.3,-13.5%,-27.0%,12.6µM*
Cc1ccc(NS(=O)(=O)c2cc(C(=O)Nc3cccnc3)ccc2C)cc1,-17.5,16.0%,-0.2%,2.3%
O=C1CCCC2=C1C(c1ccc(Cl)cc1)C1C(=O)c3ccccc3C1=N2 (stereo unspecified),-0.7,-5.2%,14.6µM*,13µM*
COc1ccc(NS(=O)(=O)c2cc(NC(=O)c3ccncc3)ccc2N2CCOCC2)cc1,-12.4,-4.7%,-1.5%,6.5%
Cc1ccc(CCNC(=O)c2nn(C)c3c2CS(=O)(=O)c2ccccc2-3)cc1,2.0,0.9%,u,0.6%
CCOCCn1c(N2CCCN(C)CC2)nc2ccccc21,x,x,-1.4%,4.5%
CC(C)c1nnc(NC(=O)CCS(=O)(=O)c2ccccc2)s1,-10.9,-0.7%,29.7%,u

# Source: PubChem BioAssay (National Center for Advancing Translational Sciences (NCATS))
